Screens deposited in PubChem by National Center for Advancing Translational Sciences (NCATS).
The list is not random: actives were taken first. Their share in the collection is about 8.7%.
Pf growth 48h: Primary qHTS for delayed death inhibitors of the malarial parasite plastid, 48 hour incubation; P. falciparum luciferase growth in erythrocytes, 48 h; Potency, µM (doses to about 28.7 µM), usual class: inhibitors; 310,000 tested, 5.9% active; AID 504832, 2011
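Firefly luciferase activity from engineered P. falciparum reports growth; inhibitors lower the luminescent signal. Cultures contained 2% hematocrit erythrocytes at 0.1% final parasitemia.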
Vaccinia mCherry: qHTS for Stage-Specific Inhibitors of Vaccinia Orthopoxvirus: mCherry Reporter Primary qHTS | Vaccinia virus mCherry reporter infection, fluorescence | Potency, µM (titrated, usually from 36.5 µM), most hits filed as inhibitors | 310,000 tested, 0.63% active; calls by dose curve; tested in A549 cells; note: nearly all actives have a fitted effect of over 35% in size
Pf growth 96h: Primary qHTS for delayed death inhibitors of the malarial parasite plastid, 96 hour incubation. P. falciparum luciferase reporter growth, 96 h. Potency, µM (titrated, usually from 28.7 µM), most hits filed as inhibitors. 320,000 tested, 6.9% active
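Delayed-death screen, second-generation endpoint: infected erythrocytes, 2% hematocrit, 0.05% parasitemia final; 96 hours at 37 C, 5% CO2; luciferase detection reagent; luminescence decrease equals reduced growth.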
AMA1-RON2 inh: qHTS for Inhibitors of AMA1-RON; Towards Development of Antimalarial Drug Lead: Primary Screen | AID 720542, 2013 | Potency, µM (top dose mostly 58.2 µM), hits mostly inhibitors | 360,000 tested, 0.2% active | AlphaScreen AMA1-biotinylated RON2 peptide binding; note: nearly all actives have a fitted effect of over 45% in size
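AMA1 (3D7) with his tag at 25 nM final met compounds first, then biotinylated RON2 peptide at 25 nM; detection used donor plus acceptor beads, 10 µg/mL apiece, read by AlphaScreen after 30 min at room temperature.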
VACV Venus inh: qHTS for Stage-Specific Inhibitors of Vaccinia Orthopoxvirus: Venus Reporter Primary qHTS. Vaccinia virus Venus reporter expression, fluorescence. Potency, µM (top dose mostly 36.5 µM), hits mostly inhibitors. 330,000 tested, 0.46% active. AID 720580, 2013; calls by dose curve; tested in A549 cells; note: nearly all actives have a fitted effect of over 30% in size
Hits are given with their value; i = inactive; ? = inconclusive; nt = no result shown; [ ] = another dose, or the depositor's remark. Unless noted, calls come from the whole dose curve; as a rule, active = well fitted curve in the direction sought with a large enough effect; inconclusive = small, poorly fitted or top-dose-only effect, or another doubt; inactive = no such curve, though single readings can be large; an effect the other way counts as inactive or inconclusive.

SMILES	Pf growth 48h	Vaccinia mCherry	Pf growth 96h	AMA1-RON2 inh	VACV Venus inh
COc1ccc(C2c3[nH]c4ccccc4c3C[C@H]3C(=O)N(CCCO)CC(=O)N23)cc1OC (stereo partly specified)	i	i	i	i	i
Cc1cccc(-c2nc3ccccc3n2Cc2ccccc2)c1	nt	i	nt	nt	i
Cc1ccc(C23CC4CC(CC(C(=O)NC(C)C(=O)O)(C4)C2)C3)cc1 (stereo unspecified)	i	i	i	i	i
CN(C)c1cccc2c1c(NC(=O)Nc1ccc(F)cc1F)nn2C	i	nt	?	i	nt
C=CCC(COCc1ccccc1)NS(=O)(=O)c1ccccc1Br (stereo unspecified)	13µM	i	?	i	i
CCc1ccc(OCC(=O)NNC(=S)NC(=O)C2CCCCC2)c(Br)c1	i	nt	i	i	nt
CC(=O)Nc1ccc(OCC(O)Cn2c(C)nc3ccccc32)cc1 (stereo unspecified)	nt	i	i	i	i
Cc1ccc(S(=O)(=O)N2CCCC2CNC(=O)c2ccccc2)cc1 (stereo unspecified)	?	?	?	i	i
COc1ccc(S(=O)(=O)N(C)c2ccc(C(=O)Nc3ccccc3C(=O)N3CCOCC3)cc2)cc1OC	12µM	i	?	i	i
CCN1CCCC1CNC(=O)C1CCN(Cc2nc(-c3cccc(Br)c3)oc2C)CC1 (stereo unspecified)	6.57µM	i	?	i	i
O=C(NCc1ccccc1Cl)c1ccc(CSCc2ccccc2Cl)o1	nt	i	nt	nt	i
O=C(Nc1ccc(F)cc1)N(CCCN1CCOCC1)Cc1cc2cc3c(cc2[nH]c1=O)OCCO3	10µM	nt	i	i	?
O=C(Nc1nccs1)c1cccc(S(=O)(=O)N2CCCCC2)c1	i	nt	14.7µM	i	nt
C/C(=N\NC(=O)c1c[nH]c2ccccc12)c1ccc(C)o1	nt	nt	0.928µM	i	nt
COCCCn1c(SCc2cccc(Cl)c2)nc2c(sc3ccccc32)c1=O	nt	i	nt	nt	i
CSCCC(NC(=O)c1ccccc1)C(=O)N1CC=C(c2ccccc2)CC1 (stereo unspecified)	9.3µM	i	?	i	i
COc1ccc(C2=NN(C(=O)COC(=O)c3ccc(NC(=O)CC#N)cc3)C(c3ccco3)C2)cc1 (stereo unspecified)	11.7µM	nt	?	i	nt
COc1cc(/C=C2/S/C(=N/S(=O)(=O)Cc3ccccc3)NC2=O)c([N+](=O)[O-])cc1OC	?	i[7.34 µM]	?	i	i[7.34 µM]
O=C(CSc1ccc2nnc(-c3ccccn3)n2n1)Nc1ccccc1	13µM	i	?	i	i
CCCCCCC(=O)N1CCC(c2nc3c(nnn3Cc3ccccc3Cl)c(=O)[nH]2)CC1	13µM	i	?	i	i
Cc1ccccc1N1C(=O)C(Cl)=C(N2CCN(c3ccccc3)CC2)C1=O	i	nt	3.7µM	?	nt
Cc1ccc(-n2nc3c(=O)n(CCCC(=O)NCc4ccco4)nc(C)c3c2C)cc1	12µM	nt	?	i	nt
CC1(C)C2CCC1(C)C(NCC(O)COc1ccc(C#N)cc1)C2 (stereo unspecified)	nt	nt	4.15µM	?	nt
O=C(Nc1ccccc1N1CCCC1)c1cccc(-c2cc3ccccc3oc2=O)c1	?	i	?	i	i
O=C(CSc1nc2ccc(F)cc2c(=O)n1-c1ccccc1)Nc1ccc2c(c1)CCC2	nt	i	nt	i	i
SMILES	Pf growth 48h	Vaccinia mCherry	Pf growth 96h	AMA1-RON2 inh	VACV Venus inh
CCOC(=O)c1cc(S(=O)(=O)N2CCN(c3ccc(OC)cc3)CC2)[nH]n1	nt	i	nt	nt	i
Cc1cc(C)cc(-n2c(C)nc3cc(C(=O)NCc4ccc(F)cc4)ccc32)c1	nt	i	nt	nt	i
CCCCCCC[n+]1ccc(C)c2ccccc21	nt	?	nt	nt	i
COc1ccc(CCN(Cc2cc3ccc(C)cc3[nH]c2=O)C(C)=O)cc1OC	2.3µM	i	i	i	i
COc1ccc2c(C)nc(Nc3nc(C)c(C)c(=O)[nH]3)nc2c1	i	nt	?	i	nt
CCOc1ccc(-n2c(SCC(=O)N3CCc4ccccc43)nc3c([nH]c4ccccc43)c2=O)cc1	nt	i	nt	nt	i
O=C(Nc1cnc2ccccn2c1=O)c1ccc(F)cc1	i	i	13µM	i	i
CCc1ccc2[nH]c(=O)c(CN(CCCN3CCOCC3)C(=O)Nc3ccc(F)cc3)cc2c1	?	nt	i	i	?
CCOC(=O)/C=C1\CN(Cc2ccc(OC)cc2)S(=O)(=O)c2ccc(C(F)(F)F)cc21	nt	i	nt	nt	i
Cc1nn(C(=O)c2cccc([N+](=O)[O-])c2C)c(C)c1S(=O)(=O)N1CCCCCC1	nt	i[7.34 µM]	nt	nt	i[7.34 µM]
CN(C)S(=O)(=O)c1ccc(N2CCCC2)c(C(=O)NC(c2ccccc2)c2ccccc2)c1	0.828µM	nt	nt	i	nt
CCCCN(CC)CCCNC(=O)C1CCN(c2nc3ccc(CC)cc3s2)CC1	nt	i	nt	nt	i
COc1ccc(Nc2cc(C)nc(-n3nc(C)cc3C)n2)cc1Cl	nt	?	nt	nt	i[7.34 µM]
Clc1cccc(SC2CCNCC2)n1	i	nt	4.3µM	nt	nt
Cc1cc(C(=O)N(Cc2nnc(-c3ccc(Cl)cc3)o2)C(C)C)c2ccccc2n1	12µM	nt	10µM	i	nt
COc1ccc(NC(=O)COC(=O)CCC2CCCCC2)cc1	nt	i	nt	i	i
Cc1nn(-c2ccccc2)c(OC(=O)c2ccc(Br)cc2)c1S(=O)(=O)c1ccccc1	nt	i	nt	nt	i
COc1ccc2occ(C(=O)c3coc4ccc(O)c(CN(C)C)c34)c2c1	8.28µM	nt	nt	i	nt
O=C1Cc2cc(S(=O)(=O)Nc3cccc([N+](=O)[O-])c3)cc3c2N1CCC3	i	nt	6.57µM	i	nt
COc1ccc(-c2cccc(C3CC=CC4C3C(=O)N(Cc3ccccc3)C4c3ccc4ccccc4c3)c2)cc1 (stereo unspecified)	9.3µM	i	15µM	i	i
COc1ccc(CNC(=O)CN2C(=O)CSc3ccc(S(=O)(=O)N(C)C)cc32)cc1	nt	i	nt	nt	i
COc1ccc2c(c1)c1c(c(=O)n(CCc3ccccc3)c(=O)n1Cc1ccc(Cl)cc1)n2C	nt	i	nt	nt	i
CN(C)CC/C=C1/c2ccccc2Sc2c(O)cc(Cl)cc21	?	nt	0.828µM	i	?
N#Cc1ccccc1CSc1nnc(-c2ccccc2)o1	nt	i	nt	nt	i
CC(=O)c1ccc(N2CCN(C(=O)c3ccc(C(=O)c4ccccc4)cc3)CC2)cc1	i	nt	5.2µM	i	nt
SMILES	Pf growth 48h	Vaccinia mCherry	Pf growth 96h	AMA1-RON2 inh	VACV Venus inh
COc1ccc2c(CNC3CCCC3)c(C(=O)O)n(Cc3ccccc3C)c2c1	nt	i	nt	nt	i
COc1ccccc1OCC(=O)NCC1(N(C)C)CCCCC1	nt	i	nt	nt	i
CC(C(=O)NCC1CCCCC1)N1CCN(S(=O)(=O)c2cccs2)CC1 (stereo unspecified)	9.3µM	i	?	i	i
Cc1c(CCC(=O)NCCc2ccccc2)c(=O)oc2c(C)c(O)ccc12	nt	i	nt	nt	i
Cc1ccc(C(=O)NC(C)c2ccc(-n3ccnc3)cc2)cc1S(=O)(=O)N1CCOCC1 (stereo unspecified)	?	i	?	i	i
CCCc1nc2oc3c(Cl)ncnc3c2c2c1CCCC2	i	i[7.34 µM]	i	i	i[7.34 µM]
